Calls of active or inactive are those of the source. Where a call stands in place of a potency, no number is given. Calls follow the shape of the full dose curve.

These results are taken from PubChem BioAssay (Tox21).

Acetylcholinesterase (Homo sapiens), sequence (P22303 whole entry, looked up): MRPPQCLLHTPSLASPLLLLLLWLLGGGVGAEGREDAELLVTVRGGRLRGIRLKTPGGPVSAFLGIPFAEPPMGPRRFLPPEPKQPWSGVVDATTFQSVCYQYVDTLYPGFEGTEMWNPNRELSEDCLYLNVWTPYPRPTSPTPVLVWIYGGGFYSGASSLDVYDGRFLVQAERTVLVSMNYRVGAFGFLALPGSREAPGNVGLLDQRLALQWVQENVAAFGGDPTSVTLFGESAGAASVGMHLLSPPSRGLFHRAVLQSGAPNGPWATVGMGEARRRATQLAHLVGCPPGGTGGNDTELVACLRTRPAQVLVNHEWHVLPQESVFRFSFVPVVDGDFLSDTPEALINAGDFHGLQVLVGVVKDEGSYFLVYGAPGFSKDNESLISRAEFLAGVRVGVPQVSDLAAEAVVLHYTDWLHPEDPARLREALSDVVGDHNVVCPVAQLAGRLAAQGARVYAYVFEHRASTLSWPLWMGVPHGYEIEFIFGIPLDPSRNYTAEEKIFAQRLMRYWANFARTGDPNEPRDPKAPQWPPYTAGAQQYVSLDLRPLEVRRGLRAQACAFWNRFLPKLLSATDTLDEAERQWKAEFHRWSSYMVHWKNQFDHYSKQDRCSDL

This assay addresses Acetylcholinesterase (Homo sapiens) (UniProt P22303). Briefly: Acetylcholinesterase (AChE) small molecule antagonists: enzyme-based qHTS assay with human liver microsomes (AID 1347399). Also: nearly all actives have a fitted effect of over 60% in size. Conditions: Potency: qHTS inhibition; outcome: qHTS inhibition; series mostly up to 115 µM. The source says:
National Center for Advancing Translational Sciences [NCATS]
Division of Preclinical Innovation [DPI]
U.S. Environmental Protection Agency [EPA]
National Institutes of Environmental Health Sciences [NIEHS]
National Toxicology Program [NTP]
U.S. Food and Drug Administration [FDA]
Acetylcholinesterase (AChE) is the primary cholinesterase in the body that hydrolyzes a key neurotransmitter, acetylcholine. Inhibition of AChE activity can lead to neurotoxicity. The known inhibitors include organophosphorous pesticides (OP), chemical warfare agents, drugs, and various phytochemicals. Some compounds like OP compounds may need metabolic activation to be active AChE inhibitors. The cytochrome P450 (CYP) superfamily in the human microsomes is responsible for the metabolism of various endogenous and exogenous compounds.
An enzyme-based assay with the recombinant human AChE, human liver microsomes and Amplite Colormetric acetylcholinesterase assay kit (AAT Bioquest, Sunnyvale, CA) was used to evaluate compounds in the Tox21 10K library that need metabolic activation for AChE inhibition. The assay uses 5, 5-dithiobis-(2-nitrobenzoic acid) (DTNB) to quantify the thiocholine produced from the hydrolysis of acetylthiocholine by AChE.
Tox21 Assay Protocol Summary:
For the enzyme-based AChE assay with microsomes addition, a mixture of human AChE (50 mU/mL) and human liver microsomes (0.25 mg/mL, final concentration) in 3 uL/well was dispensed into black, clear-bottom 1536-well plates using a Multidrop Combi dispenser (Thermo Scientific, MA). Then, 23 nL of compound or DMSO (vehicle control) was transferred into the assay plates by a Pintool Station (Wako Automation, CA). Following compound addition, 1 uL of NADPH (0.25 mg/mL, final concentration) was transferred to the assay plate by a Flying Reagent Dispenser (Beckman Coulter, CA). The plates were incubated for 30 min at 37 C and 5% CO2, followed by the addition of 4 uL of colorimetric detection cocktail solution (DTNB, acetylthiocholine) into each well using a Flying Reagent Dispenser (Beckman Coulter, CA) and then 10 min incubation at room temperature.
On to `CNc1ccc([N+](=O)[O-])cc1`, for which the Potency entry is “inactive”. With `O=C(O)/C=C/c1cnc[nH]1`, the Potency result was “inactive”. Still for that read-out and setting: the entry for `O=C(O)CONC(=O)c1ccccc1` is “inactive”; for `COC(Cc1ccccc1)OC` it is “inactive”. On the same count and under the same terms, in the case of `CC1=NN(c2cc(Cl)c(S(=O)(=O)O)cc2Cl)C(=O)C1N=Nc1ccc(S(=O)(=O)O)cc1` (stereo not given) it was “inactive”. On the same count and under the same terms, the entry for `Cn1cnc2c(=O)[nH]c(N)nc21` is “inactive”; for `CN(C)CCCN(C)CCCN(C)C` it is “inactive”; for `CCCCCCCCCCCCCCC(=O)O` it is “inactive”. On to `CC(CO)Oc1ccccc1` (stereo not given), for which the Potency entry was “inactive”. On the same count and under the same terms, the entry for `CSc1c(Cl)c(Cl)c(Cl)c(Cl)c1Cl` is “inactive”; for `COc1ccc(Br)c(C)c1` it is “inactive”. Same read-out and setting: in the case of `CCC(=O)c1cccc(Cl)c1` it was “inactive”.

Consider `CC(C)(C)c1ccc(CCC=O)cc1`, for which the Potency result was “inactive”. On the same count and under the same terms, the entry for `CCCO[Si](OCCC)(OCCC)OCCC` is “inactive”; for `CCC(C)C(C)=O` (stereo not given) it is “inactive”. As to `Brc1c2ccccc2c(Br)c2ccccc12`, the activity change, negative = inhibition was 1.07% [at 10.5 µM] (inactive). Regarding `COC(=O)CC(=O)OC`, the Potency entry was “inactive”.

Regarding `ClC1=C(Cl)[C@]2(Cl)[C@@H]3[C@@H](Cl)[C@H]4O[C@H]4[C@@H]3C1(Cl)C2(Cl)Cl`, the Potency entry was “inactive”. Still for that read-out and setting: in the case of `CC(=O)Oc1ccc(C)cc1` it was “inactive”; in that of `CC1(C)S[C@@H]2[C@H](NC(=O)COc3ccccc3)C(=O)N2[C@H]1C(=O)O`, “inactive”. The same measure, in the same setting: the entry for `Cc1cc(O)c(Cl)cc1C` is “inactive”. `c1ccc(SSc2ccccc2)cc1`: the Potency entry was “inactive”.

Take `Nc1c(CC(=O)O)cccc1C(=O)c1ccc(Br)cc1`: the Potency result is “inactive”. Same read-out and setting: the entry for `Cc1ccc2ccccc2n1` is “inactive”.

For `Cc1ccc([N+](=O)[O-])cc1S(=O)(=O)O`, the Potency result is “inactive”. On the same count and under the same terms, in the case of `C=CC(=O)CCCCC` it was “inactive”. Same read-out and setting: the entry for `O=C(NS(=O)(=O)/C=C/c1ccccc1)c1ccc(F)cc1Cl` is “inactive”; for `CC(C)(C#N)c1cc(Cn2cncn2)cc(C(C)(C)C#N)c1` it is “inactive”. Same read-out and setting: in the case of `CCC(C)n1ncn(-c2ccc(N3CCN(c4ccc(OC[C@H]5CO[C@](Cn6cncn6)(c6ccc(Cl)cc6Cl)O5)cc4)CC3)cc2)c1=O` (stereo not given in full) it was “inactive”; in that of `CC[C@]12CCCN3CCc4c(n(c5ccccc45)C(=O)C1)[C@@H]32`, “inactive”. With `CCCOCCO`, the Potency entry is “inactive”. The same measure, in the same setting: the entry for `Nc1ccc(N=Nc2ccccc2)c(N)n1` is “inactive”; for `Oc1cc2ccccc2cc1O` it is “inactive”. The same measure, in the same setting: the entry for `Cc1cc2c(C(C)C)c(O)c(O)c(C=O)c2c(O)c1-c1c(C)cc2c(C(C)C)c(O)c(O)c(C=O)c2c1O` is “inactive”. Same read-out and setting: in the case of `NCCS(=O)(=O)O` it was “inactive”; in that of `CC(CC(=O)O)CC(C)(C)C` (stereo not given), “inactive”.

`Oc1cn2c(n1)Nc1ccc(Cl)c(Cl)c1C2`: the activity change, negative = inhibition was 0.168% [at 23.6 µM] (inactive).

Take `O=C(O)Cc1cccc2ccccc12`: the Potency entry was “inactive”.

Take `CC(N)C12CC3CC(CC(C3)C1)C2` (stereo not given): the Potency entry is “inactive”.

As for `C=CC(C)(O)CC/C=C(/C)CCC=C(C)C` (stereo not given), the Potency result is “inactive”.
